Experimental data taken from ChEMBL document CHEMBL1961873, “Compounds: GSK PKIS; Assays: Nanosyn kinase panel” (2012).

What follows are compounds tested against Fibroblast growth factor receptor 4 (Homo sapiens) (UniProt P22455). Conditions: at 1 µM.
Chain of Fibroblast growth factor receptor 4 (Homo sapiens) (P22455 22-802 limits assumed): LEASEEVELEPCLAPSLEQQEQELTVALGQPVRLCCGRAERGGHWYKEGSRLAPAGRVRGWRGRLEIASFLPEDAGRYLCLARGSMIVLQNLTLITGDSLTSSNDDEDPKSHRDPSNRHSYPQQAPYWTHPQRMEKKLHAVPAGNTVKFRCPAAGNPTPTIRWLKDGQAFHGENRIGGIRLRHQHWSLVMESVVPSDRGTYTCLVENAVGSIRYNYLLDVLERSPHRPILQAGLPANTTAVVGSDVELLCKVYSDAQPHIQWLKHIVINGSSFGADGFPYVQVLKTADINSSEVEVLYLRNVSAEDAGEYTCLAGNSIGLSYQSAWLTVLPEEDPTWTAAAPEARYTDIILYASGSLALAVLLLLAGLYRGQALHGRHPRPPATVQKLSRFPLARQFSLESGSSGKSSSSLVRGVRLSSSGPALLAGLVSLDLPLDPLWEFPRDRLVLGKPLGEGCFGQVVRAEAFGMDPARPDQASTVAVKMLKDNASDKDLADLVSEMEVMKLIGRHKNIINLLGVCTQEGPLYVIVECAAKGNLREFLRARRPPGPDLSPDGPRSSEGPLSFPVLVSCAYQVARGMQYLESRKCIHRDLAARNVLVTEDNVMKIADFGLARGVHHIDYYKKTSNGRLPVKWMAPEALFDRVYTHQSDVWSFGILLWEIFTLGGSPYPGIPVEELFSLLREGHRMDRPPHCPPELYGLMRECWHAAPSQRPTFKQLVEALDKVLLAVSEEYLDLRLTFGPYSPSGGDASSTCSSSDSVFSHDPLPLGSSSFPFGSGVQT

Row | SMILES | inhibition
1 | Cc1cc(Cl)cc2c1NC(=O)C2=NNc1ccc(S(N)(=O)=O)cc1 | 2.64%
2 | COc1ccc(-c2nn3ncccc3c2-c2ccnc(Nc3cccc(C(F)(F)F)c3)n2)cc1 | 0.55%
3 | O=C(Nc1ccc(Oc2ccc3[nH]c(NC(=O)c4ccco4)nc3c2)cc1)Nc1cc(C(F)(F)F)ccc1F | -2.3%
4 | NS(=O)(=O)c1cccc(Nc2cc(-c3ccc(F)cc3)n[nH]2)c1 | 2.4%
5 | CS(=O)(=O)Nc1cccc(-c2ccc3c(NC(=O)C4CC4)n[nH]c3c2)c1 | -2.02%
6 | Cc1ccc2c(c1)/C(=N/Nc1ccc(S(N)(=O)=O)cc1)C(=O)N2 | -0.45%
7 | COc1cc2ncn(-c3cc(OCc4ccccc4S(C)(=O)=O)c(C#N)s3)c2cc1OC | 1.47%
8 | Nc1ccc(C#Cc2cncnc2Nc2ccc(OCc3cccc(F)c3)c(Cl)c2)cc1 | 1.61%
9 | Cc1nc(-c2ccccc2)n2nc(NCCCN3CCOCC3)ncc12 | 3.35%
10 | CCOc1nccc2c1nc(-c1nonc1N)n2CC | 4.2%
11 | COc1cc(/C=N/Nc2ncnc3c2cnn3C(C)C)ccc1O | 1.4%
12 | NS(=O)(=O)c1ccc(-c2cc3ccncc3cc2OCc2ccccc2)cc1 | 4.68%
13 | CN(C)CCCn1c(-c2nonc2N)nc2cnccc21 | 1.11%
14 | Cc1ccc(O)cc1Nc1ccnc2ccc(S(C)(=O)=O)cc12 | 9.15%
15 | Cc1ccc2c(-c3ccnc(Nc4ccc5c(c4)OCCO5)n3)c(-c3ccc(C(F)(F)F)cc3)nn2n1 | 2.08%
16 | CCn1c(-c2nonc2N)nc2c(C#CC(C)(C)O)nc(OCCNC)cc21 | 1.88%
17 | Cc1ccc(NC(=O)CC2CC2)cc1-c1ccc(C(=O)NCC2CC2)cc1 | 1.67%
18 | Oc1cccc(-c2nc(-c3ccccc3)[nH]c2-c2ccncc2)c1 | 1.85%

These compounds were tested against Tyrosine-protein kinase Fgr (Homo sapiens) (UniProt P09769). Conditions: at 0.1 µM.
Chain of Tyrosine-protein kinase Fgr (Homo sapiens) (P09769 2-529 limits assumed): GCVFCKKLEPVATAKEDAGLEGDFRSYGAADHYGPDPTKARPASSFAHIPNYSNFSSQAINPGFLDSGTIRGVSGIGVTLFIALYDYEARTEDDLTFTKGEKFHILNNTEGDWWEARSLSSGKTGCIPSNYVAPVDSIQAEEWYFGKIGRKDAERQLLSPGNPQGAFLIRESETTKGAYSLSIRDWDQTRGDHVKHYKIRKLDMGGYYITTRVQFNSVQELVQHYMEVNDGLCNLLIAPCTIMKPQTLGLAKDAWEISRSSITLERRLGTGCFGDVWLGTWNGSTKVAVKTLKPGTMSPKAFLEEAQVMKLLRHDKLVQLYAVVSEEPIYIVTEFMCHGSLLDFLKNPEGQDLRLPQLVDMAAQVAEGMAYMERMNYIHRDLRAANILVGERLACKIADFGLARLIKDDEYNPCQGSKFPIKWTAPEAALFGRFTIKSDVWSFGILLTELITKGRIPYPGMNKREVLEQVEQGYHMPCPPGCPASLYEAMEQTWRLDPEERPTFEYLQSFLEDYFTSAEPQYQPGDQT

Row | SMILES | inhibition
19 | Nc1nccc(-c2c(-c3ccc(F)cc3)ncn2CCCN2CCOCC2)n1 | 2.89%
20 | NS(=O)(=O)c1ccc(Nc2cc(-c3cccc(O)c3)n[nH]2)cc1 | 2.88%
21 | C[C@@H](Oc1cc(-n2cnc3ccc(OC[C@@H](O)CO)cc32)sc1C(N)=O)c1ccccc1Cl | 0.03%
22 | CN1CCN(C(=O)c2ccc(NC(=O)Nc3ccc(N(C)c4ccnc(Nc5ccc(CS(C)(=O)=O)cc5)n4)cc3)cc2)CC1 | 5.31%
23 | Nc1nccc(-c2c(-c3ccc(F)cc3)nn3cc(C(F)(F)F)ccc23)n1 | 2.64%
24 | COc1cccc(-n2nc(C)c3c(N/N=C(\C)c4ccncc4)ncnc32)c1 | 1.55%
25 | CN(C)c1cc2c(Nc3ccc4c(cnn4Cc4ccccc4)c3)ncnc2cn1 | 9.23%
26 | CC(C)c1ccc2c(c1)NC(=O)/C2=N/Nc1ccc(S(N)(=O)=O)cc1 | 2.93%
27 | COc1cc(Nc2nccc(-c3cnn4ncccc34)n2)cc(OC)c1 | 6.85%
28 | NS(=O)(=O)c1cccc(-c2cc3ccncc3cc2OCc2ccccc2)c1 | 1.58%
29 | CCS(=O)(=O)c1ccc(OC)c(Nc2nccc(N(C)c3ccc4c(C)n[nH]c4c3)n2)c1 | 23.1%
30 | NS(=O)(=O)c1ccc(N/N=C2\C(=O)Nc3ccc(Cl)cc32)cc1 | 4.13%
31 | OCc1ccc(-c2nc(-c3ccccn3)c(-c3ccc4c(c3)OCO4)[nH]2)cc1 | 3.43%
32 | NC(=O)c1cccc(Nc2nccc(Nc3cccc(F)c3)n2)c1 | 5.52%
33 | ON=C1CCc2cc(-c3nc(C4CCNCC4)[nH]c3-c3ccncc3)ccc21 | -1.48%
34 | CN(C)C(=O)O[C@H]1CN[C@H](C#Cc2cc3ncnc(Nc4ccc(OCc5cccc(F)c5)c(Cl)c4)c3s2)C1 | 1.56%
35 | Cc1cc(Cl)cc2c1NC(=O)C2=NNc1ccc(S(N)(=O)=O)cc1 | 4.99%

Row | SMILES | inhibition
36 | COc1ccc(-c2nn3ncccc3c2-c2ccnc(Nc3cccc(C(F)(F)F)c3)n2)cc1 | 10.2%
37 | O=C(Nc1ccc(Oc2ccc3[nH]c(NC(=O)c4ccco4)nc3c2)cc1)Nc1cc(C(F)(F)F)ccc1F | 1.62%
38 | NS(=O)(=O)c1cccc(Nc2cc(-c3ccc(F)cc3)n[nH]2)c1 | 6.05%
39 | CS(=O)(=O)Nc1cccc(-c2ccc3c(NC(=O)C4CC4)n[nH]c3c2)c1 | -0.31%
40 | Cc1ccc2c(c1)/C(=N/Nc1ccc(S(N)(=O)=O)cc1)C(=O)N2 | -0.72%
41 | COc1cc2ncn(-c3cc(OCc4ccccc4S(C)(=O)=O)c(C#N)s3)c2cc1OC | 15.2%
42 | Nc1ccc(C#Cc2cncnc2Nc2ccc(OCc3cccc(F)c3)c(Cl)c2)cc1 | 3.78%
43 | Cc1nc(-c2ccccc2)n2nc(NCCCN3CCOCC3)ncc12 | 2.33%
44 | CCOc1nccc2c1nc(-c1nonc1N)n2CC | 6.66%
45 | COc1cc(/C=N/Nc2ncnc3c2cnn3C(C)C)ccc1O | 9.02%
46 | NS(=O)(=O)c1ccc(-c2cc3ccncc3cc2OCc2ccccc2)cc1 | 5.99%
47 | CN(C)CCCn1c(-c2nonc2N)nc2cnccc21 | 1.37%
48 | Cc1ccc(O)cc1Nc1ccnc2ccc(S(C)(=O)=O)cc12 | 76.2%
49 | Cc1ccc2c(-c3ccnc(Nc4ccc5c(c4)OCCO5)n3)c(-c3ccc(C(F)(F)F)cc3)nn2n1 | 4.97%
50 | CCn1c(-c2nonc2N)nc2c(C#CC(C)(C)O)nc(OCCNC)cc21 | 0.15%
51 | Cc1ccc(NC(=O)CC2CC2)cc1-c1ccc(C(=O)NCC2CC2)cc1 | 7.45%
52 | Oc1cccc(-c2nc(-c3ccccc3)[nH]c2-c2ccncc2)c1 | 5.71%
